An excerpt weighted towards active compounds, which were near 1.4% of everything screened.
N370S GC: inhibitors or activators of N370S glucocerebrosidase for Gaucher disease; Potency, µM (top dose mostly 59.4 µM), inactives show at the top dose activity change, negative = inhibition, actives largely listed as inhibitors; AID 2101; 330,000 compounds, 0.092% hits; N370S GC spleen homogenate, 4MU-glucoside fluorescence; P04062;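 note: potency is the fitted concentration of half-maximal effect; 0% = full enzyme activity and -100% = no enzyme basal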
TCR act: activates T cell receptor signaling; primary human leukocytes, anti-CD3, IL-2 HTRF, 48 h; Potency, µM (doses to about 9.22 µM), for inactives: top-dose activation of IL-2 secretion, usual class: activators; 330,000 tested, under 10 active; AID 504894; note: % of control where 0% means no effect
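Human primary leukocytes + a-CD3 beads + cpd, 48 hr; IL-2 in supernatant by HTRF (ex 320nm / em 665nm). No co-stimulatory signal supplied.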
BRCA1 expr act: BRCA1 expression activation | 380,000 compounds, 1.1% hits | Potency, µM (series often up to 46.1 µM), for inactives: at the top dose activation, usual class: activators | MCF7-BRCA1-FFLuc reporter, luminescence, 48 h; response scale: scaled: vehicle 0%, 10 µM genistein 100%; note: potency is the fitted concentration of half-maximal effect; nearly all actives have a fitted effect of over 80% in size
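Luminescence from a BRCA1-driven firefly luciferase in MCF7 cells was the read-out, taken 15 min after substrate addition following 48 h compound exposure at 37 °C. Data were normalized to a 10 microM genistein control and DMSO vehicle.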
GLS inh: glutaminase GLS (human) inhibition. Potency, µM (top dose mostly 45.5 µM), inactives show at the highest dose activity change, negative = inhibition, hits mostly inhibitors. 410,000 compounds, 0.21% hits. AID 624170. O94925. GLS enzymatic activity, qHTS titration; note: potency is the fitted concentration of half-maximal effect; % is set by controls: 0 for no effect and ±100 for the full control effect
Target sequence (O94925 whole entry, looked up): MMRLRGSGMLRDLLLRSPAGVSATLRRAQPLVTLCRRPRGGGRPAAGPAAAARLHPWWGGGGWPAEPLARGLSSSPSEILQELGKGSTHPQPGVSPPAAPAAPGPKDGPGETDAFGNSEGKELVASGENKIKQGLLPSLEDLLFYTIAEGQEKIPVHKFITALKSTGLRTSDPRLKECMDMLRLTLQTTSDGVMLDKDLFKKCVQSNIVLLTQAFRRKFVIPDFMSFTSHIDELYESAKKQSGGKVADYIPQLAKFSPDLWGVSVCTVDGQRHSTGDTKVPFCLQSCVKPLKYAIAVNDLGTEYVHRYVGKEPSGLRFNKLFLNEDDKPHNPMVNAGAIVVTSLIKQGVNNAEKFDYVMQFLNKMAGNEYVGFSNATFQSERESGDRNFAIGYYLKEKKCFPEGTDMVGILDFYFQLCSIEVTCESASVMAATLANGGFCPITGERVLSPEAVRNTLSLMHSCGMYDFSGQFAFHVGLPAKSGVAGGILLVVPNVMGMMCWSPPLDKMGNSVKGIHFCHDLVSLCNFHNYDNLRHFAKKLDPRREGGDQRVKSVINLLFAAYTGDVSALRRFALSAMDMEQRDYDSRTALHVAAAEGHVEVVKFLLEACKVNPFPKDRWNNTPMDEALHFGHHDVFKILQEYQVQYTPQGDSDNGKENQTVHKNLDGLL
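Two-point fluorescence kinetic (t0, 30 min RT) for hKGA; glutamate detected via glutamate oxidase–HRP–Amplex Red. Substrate: 1 mM L-glutamine solution; buffer 45 mM KH2PO4, pH 8.2.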
TSHR antag: blocks TSH signaling through the human TSH receptor; P16473; TSHR-expressing cells, TSH-stimulated cAMP HTRF, 2 h; stronger effect = lower value; activity change, negative = inhibition, % at 11.5 µM; 330,000 compounds, 0.2% hits;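 active = activity change below a set negative limit, meaning inhibition stronger than a set level, cut at about -70% in these data; inconclusive = activity change between two set negative limits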; note: % is set by controls: 0 for no effect and ±100 for the full control effect
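Competitive HTRF cAMP read-out (cryptate anti-cAMP antibody, cAMP-d2; 30 min, room temperature) in freshly harvested TSHR cells. Compounds added before TSH at EC80 (4nM final), followed by 2 hours' incubation at 37 deg C.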
p53 reactivator: mutant p53 re-activation in reporter cells; Potency, µM (titrated, usually from 92.2 µM), inactives show at the top dose activity change, positive = activation, most hits filed as activators; H1299 p53-A138V BP100-luciferase reporter, luminescence, 24 h; 320,000 compounds, 0.063% hits; AID 504706; note: potency is the fitted concentration of half-maximal effect; % of control where 0% means no effect; nearly all actives have a fitted effect of over 45% in size
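p53-null H1299 cells stably carrying temperature-sensitive p53-A138V and a BP100-luciferase reporter were pinned with compounds (4-point, 1:5 series) and held 24 hrs at 37 deg C. Luminescence was read 10 min after detection reagent.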
* = called active by the depositor; ? = inconclusive; / = no result given; [ ] = dose if it differs, or a comment. Unless noted, calls come from the whole dose curve; as a rule, active = well fitted curve in the direction sought with a large enough effect; inconclusive = small, poorly fitted or top-dose-only effect, or another doubt; inactive = no such curve, though single readings can be large; an effect the other way counts as inactive or inconclusive.

SMILES	N370S GC	TCR act	BRCA1 expr act	GLS inh	TSHR antag	p53 reactivator
CC(=O)Nc1ccc(NC(=O)C(C)Sc2nnc(-c3ccc4c(c3)OCO4)o2)cc1 (stereo not drawn)	/	-5.4%	59.1%	-6.7%	-11.0	?
CC(=O)OC1CCC2(C)C(=CCC3C2CCC2(C)C(C(C)=O)CCC32)C1 (stereo not drawn)	/	/	/	-0.4%	/	/
Cc1ccc(N2C(=O)CC(N3CCN(c4ccccn4)CC3)C2=O)cc1 (stereo not drawn)	-6.6%	-9.6%	-3.1%	-7.2%	11.3	17.8%
COc1ccccc1/C=C/C=N/NC(=O)c1ccccn1	-16.2%	0.7%	5.01µM*	6.8%	14.1	29.4%
Cc1ccc(C)n1Cc1ccc(C(=O)O)cc1	22.5%	-2.0%	-2.6%	7.08µM*	-5.7	-3.5%
COC(=O)C1=C(C(=O)OC)[C@@H]2N(C)c3ccc(OC)cc3[C@@]23C[C@@H](C(=O)OC)N(S(=O)(=O)c2c(C)noc2C)C3=N1	3.1%[12.8 µM]	/	/	/	/	/
COc1ccc(C(CNC(=O)c2oc3ccc(OC)cc3c2C)N2CCCC2)cc1 (stereo not drawn)	-4.7%	-1.7%	-44.2%	-1.2%	-2.6	-7.3%
CC1CCCC(C)N1C(=O)c1cc(-c2cccs2)on1 (stereo not drawn)	5.7%	0.4%[46.1 µM]	15.8µM*	-1.1%	-3.0	?
CC(=O)N1c2ccccc2C(C)(c2ccccc2)CC1(C)C (stereo not drawn)	3.9%	1.0%	15.7%	5.5%	-77.9*	1.3%
C[C@@H](O[C@H]1OCCN(Cc2n[nH]c(=O)[nH]2)[C@@H]1c1ccc(F)cc1)c1cc(C(F)(F)F)cc(C(F)(F)F)c1	/	/	/	-1.2%	/	/
C[C@@H](CO)NC(=O)c1ccc2c3n(nc2c1)-c1ccccc1CO3	-9.6%	-2.3%	?	4.0%	-5.6	5.3%
NS(=O)(=O)c1ccc(NC(=O)c2cnn3c2NC(=C2CC2)C=C3C(F)F)cc1	/	/	2.0%	/	/	/
Cc1nc2cnc(N(C)C)nc2n(CCc2ccccc2)c1=O	6.4%	/	/	/	/	/
COc1ccc(Nc2cc(C)c3cc(NC(=O)COc4cccc(C)c4)ccc3n2)cc1	/	/	-31.8%	-3.2%	/	/
O=C(CNC(=S)NC(=O)C1CCCCC1)c1ccccc1	-0.1%	-2.7%[46.1 µM]	6.31µM*	7.5%	-6.2	?
c1ccc2c(c1)Nc1ccncc1S2	-0.9%	1.5%	4.2%	10µM*	30.2	-11.5%
COc1ccccc1C(=O)COC(=O)/C=C/c1ccccc1	0.5%	-5.1%	36.1%	8.6%	-92.8*	16.8%
Clc1ccc(/C=N/N2CCN(Cc3ccccc3)CC2)cc1	-21.5%	2.1%	32.3%	-1.9%	-1.4	?
CN(C)c1ccc(/C=C/c2sc3ccccc3[n+]2CCCCI)cc1	/	/	-43.9%	/	/	/
COc1ccc(-c2nnc(SC(C)C(=O)Nc3ccc4c(c3)OCCO4)o2)cc1 (stereo not drawn)	8.2%	1.0%	10µM*	0.7%	1.0	?
CN(C)c1ccc(/C=C/c2nc3ccccc3s2)cc1Cl	/	/	32.3%	/	/	/
COc1ccc(C(=O)O/N=C(\N)c2ccc(OC)c(OC)c2)cc1	-1.3%	-2.0%	12.6µM*	3.3%	-9.0	?
O=C(NCCCN1CCCC1=O)c1cc2c(s1)CCCCC2	22.6%	-1.9%	11.2µM*	0.1%	8.8	13.2%
CCN(CCCN(C)C)c1ccc(/C=C/c2ccnc3ccccc23)cc1	/	/	-14.4%	/	/	/
Oc1ccc(N=Nc2ccccc2)cc1	-9.7%	0.6%	8.91µM*	-6.7%	-3.1	?
SMILES	N370S GC	TCR act	BRCA1 expr act	GLS inh	TSHR antag	p53 reactivator
Oc1c(Br)cc(/C=N/Nc2nncc3ccccc23)cc1Br	0.8%	-2.9%	8.91µM*	?	1.0	?
Cc1nc(NC(=O)c2ccccc2O)sc1C	-12.5%	-5.7%	63.9%	0.4%	-43.0	16.4%
CC1(C)N=C(N)N=C(N)N1c1ccc(Cl)cc1	/	/	/	-13.3%	/	/
COc1ccc(NC(=O)Nc2cccc(OC)c2)cc1	/	6.1%	11.2µM*	24.2%	/	/
Cc1cc(NC(=O)Cc2ccccc2)no1	5.3%	-5.7%	-2.3%	0.7%	-2.8	9.5%
C/C(=N\NC(=O)c1cc2c(s1)CCC(C)C2)c1ccncc1 (stereo not drawn)	13.3%	0.5%[46.1 µM]	55.2%	-3.4%	-4.9	5.9%
COc1ccc(NC(=S)NC(=O)c2ccccc2Cl)cc1	-12.4%	-9.1%	12.6µM*	12.2%	0.0	15.2%
Cc1ccc(NC(=O)C2CCCN(c3cnccn3)C2)cc1Cl (stereo not drawn)	/	/	/	6.9%	/	/
C/C(=N\OCC(=O)Nc1ccccc1C(=O)O)c1cccs1	-6.7%	0.7%	11.2µM*	3.9%	0.8	18.8%
O=c1cc(-c2ccc(O)cc2)oc2c(O)c(O)c(O)c(O)c12	-14.3%	-0.7%	-1.7%	11.2µM*	-1.1	-1.5%
O=C(Cn1sc2ccccc2c1=O)Nc1ccccc1	/	/	-65.0%	7.08µM*	/	/
O=C(c1ccc2c(c1)OCCO2)N1CCN(c2nc(-c3cccs3)nc3ccccc23)CC1	/	/	-11.5%	/	/	/
CCn1c(=S)sc2c(=O)n(CC(=O)Nc3ccc(Cl)cc3)c(C)nc21	-0.3%	7.5%	-42.8%	-5.9%	3.2	-1.3%
N[C@H](CSSC[C@@H](N)C(=O)O)C(=O)O	-11.7%	/	/	/	/	/
COc1ccc2c(=O)c3ccccc3oc2c1	0.0%	4.0%	?	3.5%	-4.7	?
CCCCc1cc(=O)oc2cc(OCC(=O)NCCN3CCOCC3)c(Cl)cc12	-4.4%	-1.7%	26.3%	4.0%	1.7	-1.8%
Cc1cc(NC(=O)NC(=O)c2ccccc2)no1	-0.5%	-3.0%	5.01µM*	4.4%	-8.1	15.1%
C=C1C=C(C(F)F)n2ncc(C(=O)NCc3ccc(Cl)cc3)c2N1	/	/	-6.2%	/	/	/
O=C1OCC2=C1C(c1ccc(F)cc1)Sc1ccccc1N2 (stereo not drawn)	17.8µM*	-0.4%	-31.4%	2.9%	5.9	2.9%
COc1cccc(NC(=O)CSc2ccccn2)c1	-2.8%	4.1%	10µM*	-1.4%	14.2	?
COc1ccc2cnn(-c3ccc(OC(F)(F)Cl)cc3)c(=O)c2c1OC	1.4%	-1.4%	12.5%	8.0%	-13.6	-0.2%
Cc1cccc(/C(N)=N/OC(=O)C23CC4CC(CC(C4)C2)C3)c1	9.0%	0.8%[46.1 µM]	10µM*	5.4%	0.4	?
O=C(NC1CCCCC1)c1cc(-c2ccc(Cl)cc2)on1	4.0%	-0.8%	28.9%	9.4%	-0.1	13.8%

From PubChem BioAssay
